Results: PubChem BioAssay (NCI)
The panel holds about 83,000 compounds, 20% with a hit somewhere; the sample as a whole holds those more often.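 96-well plates, one dose, 48 hours. Percent growth reported; active if below 10.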 A number with no mark means an inactive call. Calls of active or inactive are those of the source.

Legend:
Assay in all cases: NCI-60 one-dose screen, 48 h (100 = growth as untreated, 0 = no growth, -100 = all killed)
Settings in all cases: 10 µM unless noted
T-47D breast = test system: T-47D breast
BT-549 breast = test system: BT-549 breast
MDA-MB-435 melanoma = test system: MDA-MB-435 melanoma
SW-620 colon = test system: SW-620 colon
MCF7 breast = test system: MCF7 breast
HCT-116 colon = test system: HCT-116 colon
KM12 colon = test system: KM12 colon
HCC-2998 colon = test system: HCC-2998 colon

Row | Compound | growth (T-47D breast) | growth (BT-549 breast) | growth (MDA-MB-435 melanoma) | growth (SW-620 colon) | growth (MCF7 breast) | growth (HCT-116 colon) | growth (KM12 colon) | growth (HCC-2998 colon)
1 | Cc1cccc(NC(=O)c2sc3nc4c(cc3c2N)CCC4)c1C | 64% | 61.7% | -26.9% (active) | 28.6% | 13% | 19.7% | 12.2% | 
2 | Cc1cc(Cl)ccc1OC(C)C(=O)Nc1nnc(C2CC2)s1 (stereo not given) | 90.9% | 116% | 102% | 103% | 112% | 94.7% | 107% | 
3 | CC1=CNNc2c3ncnc-3ncn21 | 101% | 106% | 111% | 102% | 111% | 102% | 103% | 102%
4 | COC(=O)c1ccc(C)cc1 | 91.4% | 120% | 101% | 101% | 91.7% | 101% | 108% | 
5 | COc1ccc(/C(=N/O)c2cc(F)c(F)c(OC)c2F)cc1O | 28.4% | 33.5% | -35.7% (active) | 15.2% | 18.7% | 15.6% | 29.3% | 
6 | O=C(Nc1cccc(C(F)(F)F)c1)Nc1ccc(OCc2nnc(-c3ccccc3)o2)c(F)c1 | 21.1% | 29.6% | 49.4% | 28.7% | 24.8% | 14.6% | 12.2% | 64.3%
7 | CC(C)(C)c1cn2cccc(C(=O)N3CCN(CC(=O)Nc4ccc(Cl)cc4C(=O)c4ccccc4Cl)CC3)c2n1 | 31.8% | -15.1% (active) | 63.4% | 60.6% | 43.8% | 33.3% | 54.2% | 
8 | CCCCn1c(=O)c(C2CNC(=O)c3ccccc3N2)cc2ccccc21 (stereo not given) | 93.7% | 97.8% | 105% | 99.2% | 99.6% | 94.9% | 101% | 108%
9 | Nc1c(C(=O)Nc2c(Cl)cccc2Cl)sc2nc3c(cc12)CCCCC3 | 57.7% | 52.6% | 9.69% (active) | 46.1% | 18.4% | 62.3% | 53.6% | 
10 | C=C1C(=O)O[C@H]2[C@H]1CC/C(COC(=O)NCc1cc(OC)c(OC)c(OC)c1)=C\CC[C@@]1(C)O[C@@H]21 | 34% | 55.1% | 62.8% | 15.6% | 17% | 18.7% | 92% | 101%
11 | COc1cc(OC)cc(-c2n[nH]nc2-c2ccc3c(c2)OCO3)c1 | 55.4% | 51.2% | -82.8% (active) | 30.8% | 24.3% | 15.7% | 25.1% | 
12 | CC/C=C\C[C@H](O)C/C=C1/C(=O)C(Cl)=C[C@@H]1C/C=C\CCCC(=O)OC | -16.9% (active) | -85.5% (active) | -43.7% (active) | -55.3% (active) | -71.2% (active) | -83.7% (active) | -81.5% (active) | 
13 | CC(C)[C@H](CO)Nc1nc(Nc2ccc(C(=O)NCCNS(=O)(=O)c3cccc4c(N(C)C)cccc34)c(Cl)c2)c2ncn(C(C)C)c2n1 | 20.6% | -37.9% (active) | 0.754% (active) | 4.97% (active) | 6.04% (active) | 4.44% (active) | -9.33% (active) | 
14 | Cc1ccc(S(=O)(=O)N2CCC(C(=O)Nc3ccc(F)cc3F)CC2)cc1 | 88.8% | 96.9% | 95% | 103% | 93.2% | 101% | 109% | 
15 | O=S(=O)(NCCCNc1cc(-c2cn(-c3ccccc3)nc2-c2cccc(O)c2)ccn1)c1ccc(C(F)(F)F)cc1 | 35.1% | 42.2% | 34.9% | 27.4% | 22% | 29% | 23.3% | 
16 | C/C(=N\NC(=O)CC#N)c1cc2cc(Cl)ccc2o1 | 78.4% | 125% | 106% | 102% | 72.2% | 107% | 98.9% | 
17 | O=C(Nc1cccc(Cl)c1)c1cc([N+](=O)[O-])ccc1O | 41.9% | 66.5% | 60.4% | 58.7% | 42.9% | 45.9% | 43.1% | 

Row | Compound | growth (T-47D breast) | growth (BT-549 breast) | growth (MDA-MB-435 melanoma) | growth (SW-620 colon) | growth (MCF7 breast) | growth (HCT-116 colon) | growth (KM12 colon) | growth (HCC-2998 colon)
18 | Cc1ccc(S(=O)(=O)NCCCNc2nccc(-c3c(-c4ccccc4)nc4sccn34)n2)cc1 | 39.9% | 38.9% | 34% | 58.1% | 42.8% | 15.2% | 18.6% | 93.9%
19 | C/C(=C\c1csc(C)n1)[C@@H]1C[C@@H]2O[C@]2(C)CCC[C@H](C)[C@H](O)[C@@H](C)C(=O)C(C)(C)[C@@H](O)CC(=O)N1 | -21.8% (active) | -45.3% (active) | -79.7% (active) | -98.6% (active) | -82.1% (active) | -79.1% (active) | -99.2% (active) | 
20 | O=C(/C=C/c1ccccc1)n1c(-c2ccc(Cl)cc2)nc2ccccc21 | -4.25% (active) | -50.5% (active) | -44.3% (active) | -55.1% (active) | 10.3% | -71.5% (active) | -62.9% (active) | 5.08% (active)
21 | CCC(C)NCC(=O)O (stereo not given) | 86.3% | 110% | 101% | 105% | 103% | 99.9% | 105% | 
22 | CSc1ccccc1C#C/C=C\C#Cc1ccccc1N1CCCC1=O | 63.2% | 69.7% | 8.9% (active) | 26.9% | 37.6% | 34.4% | 44.4% | 50.2%
23 | O=S(=O)(NCCCNc1nccc(-c2c(-c3ccc(O)cc3)nc3sccn23)n1)c1ccc(F)cc1 | -5.79% (active) | 14% | -17.9% (active) | 9.69% (active) | 6.45% (active) | -40% (active) | 11.9% | 
24 | Cc1nn(-c2ccc(Cl)cc2)c(=O)n1CCOc1ccccc1Cl | 79.5% | 94.4% | 107% | 103% | 98.3% | 74% | 101% | 106%
25 | Cc1c(C(=O)NCc2ccccc2)[n+](=O)c2cc(F)ccc2n1[O-] | 107% | 121% | 93.5% |  | 97.1% | 97.9% | 111% | 88.4%
26 | Nc1nc(N)c2nc(CNc3ccc(C(=O)CC(CCC(=O)O)C(=O)O)cc3)cnc2n1 (stereo not given) | 49.5% | 63.3% | 34.4% | 25.7% | 22.8% | 21.6% | 32.2% | 
27 | COc1cccc(-c2nc3sccn3c2-c2ccnc(NCCCNS(=O)(=O)c3ccccc3)n2)c1 | 0.88% (active) | 47.2% | 40.9% | 75.1% | 52% | 38.6% | 43.5% | 
28 | Cn1c(=O)c2c(nc3n2CCN(CCc2ccc(OCCN4CCOCC4)cc2)C3)n(C)c1=O | 93.6% | 109% | 105% |  | 95.7% | 109% | 103% | 122%
29 | CCC(c1ccc(OC)cc1)C(CC)c1ccc(OCC[N+](C)(C)C)cc1 (stereo not given) | 62.7% | 57.2% | 59.8% |  | 56.9% | 89.6% |  | 39.3%
30 | COc1cc(C(=O)CCCl)ccc1O | 94.7% | 112% | 103% |  | 80.2% | 100% | 97.1% | 103%
31 | CC(=O)Nc1nc(C(=O)N2N=C(C)/C(=C/c3cccs3)C2=O)cs1 | 100% | 97% | 103% |  | 90.8% | 100% | 110% | 108%
32 | Nc1nc(Cl)c2c(ncn2Cc2ccc(CCl)cc2)n1 | 90.2% | 6.29% (active) | 95.5% | 93.3% | 72.5% | 94.2% | 94.3% | 
33 | CC(=O)Oc1cccc(OC(C)=O)c1OC(C)=O | 97.1% | 94.3% | 94.6% |  | 88.7% | 89.5% | 105% | 92.1%
34 | Clc1ccc(-c2nc(-c3ccco3)cn3ccnc23)cc1 | 40.2% | 84.5% | 78.6% | 72.7% | 27.2% |  | 48.7% | 58.2%
